PLC-gamma1 inh – blocks human PLC-gamma1 enzyme activity; purified PLC-gamma1, fluorogenic substrate, fluorescence; AID 720700; inhibition, % at 12.2 µM; actives 0.84% (n = 370,000); in the data active = inhibition above about 9.5%
Target sequence (P19174 whole entry, looked up): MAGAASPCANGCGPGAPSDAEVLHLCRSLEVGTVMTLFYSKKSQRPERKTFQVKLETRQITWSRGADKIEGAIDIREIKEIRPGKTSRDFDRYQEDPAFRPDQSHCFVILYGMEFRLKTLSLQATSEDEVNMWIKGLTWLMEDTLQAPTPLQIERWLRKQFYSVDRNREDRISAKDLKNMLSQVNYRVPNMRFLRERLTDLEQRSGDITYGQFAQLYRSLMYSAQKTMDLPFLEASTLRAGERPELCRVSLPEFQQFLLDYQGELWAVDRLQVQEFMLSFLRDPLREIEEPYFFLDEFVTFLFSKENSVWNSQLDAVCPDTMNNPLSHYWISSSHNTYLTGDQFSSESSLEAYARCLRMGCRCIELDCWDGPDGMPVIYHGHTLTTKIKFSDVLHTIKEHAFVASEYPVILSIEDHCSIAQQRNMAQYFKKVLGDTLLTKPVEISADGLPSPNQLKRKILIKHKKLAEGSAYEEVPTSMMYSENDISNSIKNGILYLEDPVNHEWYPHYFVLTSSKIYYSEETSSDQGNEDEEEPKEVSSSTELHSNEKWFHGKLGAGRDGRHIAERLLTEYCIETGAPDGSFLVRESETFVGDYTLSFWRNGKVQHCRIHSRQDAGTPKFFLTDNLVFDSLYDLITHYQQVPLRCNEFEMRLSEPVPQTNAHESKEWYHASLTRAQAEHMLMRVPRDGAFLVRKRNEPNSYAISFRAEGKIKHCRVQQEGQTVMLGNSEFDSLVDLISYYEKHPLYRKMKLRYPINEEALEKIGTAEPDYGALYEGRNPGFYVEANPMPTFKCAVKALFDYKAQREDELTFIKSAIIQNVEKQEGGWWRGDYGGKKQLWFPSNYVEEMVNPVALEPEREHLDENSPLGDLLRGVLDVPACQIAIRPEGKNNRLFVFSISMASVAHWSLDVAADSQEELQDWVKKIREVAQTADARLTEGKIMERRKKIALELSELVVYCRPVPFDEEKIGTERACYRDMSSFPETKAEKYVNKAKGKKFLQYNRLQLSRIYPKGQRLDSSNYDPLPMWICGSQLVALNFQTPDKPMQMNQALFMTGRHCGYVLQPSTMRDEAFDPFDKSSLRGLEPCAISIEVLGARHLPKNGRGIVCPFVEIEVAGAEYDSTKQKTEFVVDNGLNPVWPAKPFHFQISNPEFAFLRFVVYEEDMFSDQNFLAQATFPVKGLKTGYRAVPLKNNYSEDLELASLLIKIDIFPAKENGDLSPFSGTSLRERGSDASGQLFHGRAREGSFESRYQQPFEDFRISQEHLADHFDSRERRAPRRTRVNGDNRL
ADAM17 inh – inhibitors of human ADAM17; P78536; recombinant ADAM17, EDANS/DABCYL FRET peptide cleavage; inhibition, % at 6.95 µM; actives 0.83% (n = 370,000); AID 720648;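 active = inhibition above the mean of compounds lying between control limits plus 3 SD, set per campaign, cut at about 8.5% in these data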
ADAM10 inh – ADAM10 inhibition, QFRET primary screen. actives 0.62% (n = 370,000). inhibition, % at 7 µM. recombinant ADAM10, EDANS/DABCYL FRET peptide cleavage, 3 h;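 active = inhibition above a per-campaign cutoff equal to the mean of compounds falling between control-based bounds plus 3 SD, cut at about 20% in these data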
Rce1 inh – inhibitors of yeast Ras-converting enzyme | yeast membranes, quenched prenylated peptide cleavage fluorescence | calls only | actives 0.27% (n = 290,000) | AID 2563;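 active = fall in fluorescence gain of 50% or more versus controls, with final raw signal at or below 3038400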
PLC-beta3 inh – inhibitors of human phospholipase C beta3. Q01970. Purified PLC-beta3, fluorogenic substrate, fluorescence. inhibition, % at 12.2 µM. actives 0.18% (n = 370,000). AID 720704; in the data active = inhibition above about 11%
ADAM10 counter – inhibits human ADAM10 in ADAM17 exosite counter-screen; shares compounds with ADAM17 inh; recombinant ADAM10, EDANS/DABCYL FRET peptide cleavage, 3 h; inhibition, % at 6.95 µM; actives 47% (n = 2,900);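 active = mean inhibition over the triplicate runs exceeds the activity threshold set in the earlier primary screen, cut at about 20% in these data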
ADAM17 confirm – human ADAM17 inhibition, confirmation. recombinant ADAM17, EDANS/DABCYL QFRET peptide cleavage. actives 65% (n = 2,900). inhibition, % at 6.95 µM. shares compounds with ADAM17 inh;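 active = mean inhibition across replicates above the hit cutoff set in the primary screen, cut at about 8.5% in these data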
Of the large screens only hits and unclear results are named; the others gave an inactive call (follow-up assays come after a bar, where shown). Most compounds without a hit are left out; they make up all but 2.1% or so of the library.

NS(=O)(=O)c1ccc(NC(=O)/C=C/c2cccs2)cc1	ADAM17 inh 10.4 | ADAM10 counter inactive | ADAM17 confirm inactive
CCCCCC(=O)N1C[C@@H](n2cc(-c3ccc(F)cc3)nn2)[C@H](O)C[C@@H]1c1ccc(C)cc1	ADAM17 inh 10 (no result: Rce1 inh) | ADAM10 counter inactive | ADAM17 confirm 9.9
Cc1ccc(C)c(OCCC(=O)N2CCN(S(=O)(=O)c3ccc([N+](=O)[O-])cc3)CC2)c1	none (no result: Rce1 inh)
COc1cccc(-c2c(C#N)c(N)nc3c2c(=O)nc2sccn23)c1	none (no result: PLC-gamma1 inh, ADAM17 inh, ADAM10 inh, PLC-beta3 inh)
COc1ccc([N+](=O)[O-])cc1NC(=O)C(C)OC(=O)c1ccccc1C(=O)c1ccc(Cl)cc1 (configuration not stated)	ADAM17 inh 8.8 | ADAM10 counter 46 | ADAM17 confirm 18
COC(=O)[C@@]12C[C@@H](CC(=O)NCc3ccccc3)C(=O)N(Cc3cccc4ccccc34)C1=CCC(C)(C)C2	ADAM17 inh 9.1 (no result: Rce1 inh) | ADAM10 counter inactive | ADAM17 confirm inactive
C[C@H](CO)N1C[C@H](C)[C@@H](CN(C)C(=O)NC2CCCCC2)Oc2ccc(NC(=O)C3CCCCC3)cc2C1=O	none (no result: Rce1 inh)
O=C(C1=C[C@@H](c2ccc(Br)cc2)C[C@@H](OCCCCO)O1)N1CCN(Cc2ccccc2)CC1	ADAM17 inh 8.8 | ADAM10 counter inactive | ADAM17 confirm inactive
O=C1CCCC2=C1[C@@]1(O[C@H]3C=CC=CN23)C(=O)N(c2ccccc2)c2ccccc21	none (no result: Rce1 inh)
O=C(Nc1ccccc1)C1=C[C@@H](C2CCCCC2)C[C@@H](OCc2ccc(CO)cc2)O1	ADAM17 inh 8.7 | ADAM10 counter inactive | ADAM17 confirm 13
O=C(N[C@@H](Cc1ccccc1)C(=O)OCc1ccccc1)c1nc[nH]c1C(=O)N1CCN(c2ccccc2)CC1	ADAM17 inh 11.3 | ADAM10 counter 27.3 | ADAM17 confirm 15.1
CCOC(=O)c1c(NC(=O)CSc2nc3nc(C)cc(C)n3n2)sc(CC)c1C	none (no result: Rce1 inh)
CN(C)c1ccc(S(=O)(=O)NCC(=O)OCC(=O)Nc2cc(Cl)cc(Cl)c2)cc1[N+](=O)[O-]	ADAM17 inh 9.9 | ADAM10 counter 42 | ADAM17 confirm 23
NC(=S)N/N=C1/CCSc2ccc3ccccc3c21	none
COc1ccc2c(c1)C(=O)N1[C@H]3c4cc(C)ccc4OC[C@@H]3[C@H](c3ccccc3)[C@]1(C)C(=O)N2	ADAM17 inh 8.9 (no result: Rce1 inh) | ADAM10 counter inactive | ADAM17 confirm 9.6
N#Cc1ccc(CSc2ccccn2)c(Cl)c1	none
CCc1ccc(NS(=O)(=O)c2ccc3[nH]cc(C(=O)N4CCc5ccccc54)c(=O)c3c2)cc1	ADAM17 inh 10.5 | ADAM10 counter inactive | ADAM17 confirm 10.9
CCOc1ccc(/C=C/C(=O)c2cc(Br)ccc(=O)c2O)cc1	ADAM17 inh 11 (no result: Rce1 inh) | ADAM10 counter inactive | ADAM17 confirm 22
C/C(=N/NC(=O)c1ccc(C)s1)c1cccc(NC(=O)COc2ccc(Cl)cc2Cl)c1	none
COC[C@H](NS(=O)(=O)c1ccc(Br)cc1F)[C@@H](O)c1ccccc1	ADAM17 inh 9.8 (no result: Rce1 inh) | ADAM10 counter inactive | ADAM17 confirm 10
Cc1cc(-c2cc(NC(=O)Cc3c[nH]c4ccccc34)ccc2N(C)c2cccnc2)ccc1F	none (no result: Rce1 inh)
CCc1ccc(S(=O)(=O)NCC2(N3CCOCC3)CCCCC2)cc1	none (no result: Rce1 inh)
CCC(C)NS(=O)(=O)c1ccc(S(=O)(=O)N(CC(=O)Nc2ccccc2)Cc2ccco2)cc1 (configuration not stated)	ADAM17 inh 8.9 | ADAM10 counter 20 | ADAM17 confirm 11
Cc1csc(NC(=O)CSc2nnc(-c3ccncc3)n2C)n1	none
Cc1ccc(CN2CC(N3CCN(C)CC3)CS2(=O)=O)cc1 (configuration not stated)	none (no result: Rce1 inh)
Cc1ccc(NC(=O)COC(=O)Cc2c[nH]c3ccccc23)cc1C	ADAM17 inh 14 (no result: Rce1 inh) | ADAM10 counter inactive | ADAM17 confirm inactive
CCOC(=O)c1cc(C(C)(C)C)oc1CNC(=O)c1c(C)oc2c1CCCC2	none
COc1ccc([C@H]2C[C@H](O)[C@@H](n3cc(COC(=O)c4ccccc4)nn3)CN2Cc2cccs2)cc1	ADAM17 inh 9.3 (no result: Rce1 inh) | ADAM10 counter inactive | ADAM17 confirm inactive
Clc1ccccc1N1CCN(Cc2c[nH]c3ccccc23)CC1	none
CCOC(=O)c1ccc(N2C(=O)c3n[nH]c(C)c3C2c2ccc(OC)cc2OC)cc1 (configuration not stated)	ADAM17 inh 8.7 (no result: Rce1 inh) | ADAM10 counter inactive | ADAM17 confirm 10
O=C(Nc1nc(-c2ccccn2)cs1)c1cc2ccccc2o1	none
Cc1cc(N/N=C/c2c(O)ccc3ccccc23)nc(-c2ccccc2O)n1	ADAM17 inh 9.2 | ADAM10 counter inactive | ADAM17 confirm inactive
CN(C)/C=N/c1ncnc2c1cnn2-c1ccc(C(F)(F)F)cn1	ADAM17 inh 9.2 | ADAM10 counter inactive | ADAM17 confirm inactive
O=C(NCc1ccc(Cl)c(Cl)c1)c1cc(C2CCCCN2C(=O)C2CCCCC2)on1 (configuration not stated)	ADAM17 inh 10.2 (no result: Rce1 inh) | ADAM10 counter inactive | ADAM17 confirm inactive
CC1CC(=O)Nc2ccccc2N1S(=O)(=O)c1cccc(Cl)c1 (configuration not stated)	none
C[C@H](CO)N1C[C@H](C)[C@H](CN(C)S(C)(=O)=O)OCc2ccccc2-c2c(n(C)c3ccccc23)C1=O	none (no result: Rce1 inh)
CCc1ccc(C(O)c2ncc(-c3cccc(C(F)(F)F)c3)[nH]2)cc1 (configuration not stated)	ADAM17 inh 10.7 (no result: Rce1 inh) | ADAM10 counter 21.3 | ADAM17 confirm 11.5
COc1ccc(-c2cc(-c3n[nH]c(=S)n3-c3cc(OC)ccc3OC)[nH]n2)cc1	ADAM17 inh 9.5 | ADAM10 counter 23 | ADAM17 confirm 13
O=C(OCC#CCSc1nnc(-c2cccc3ccccc23)o1)c1ccc(SC(F)(F)F)cc1	none (no result: Rce1 inh)
Cc1ccc(NC(CC(=O)c2ccccc2)c2ccc(F)cc2)cc1 (configuration not stated)	none
COc1ccc(OC)c(NC(=O)COc2cc(O)c3c(c2)OC(C)(C)CC3=O)c1	none (no result: Rce1 inh)
COc1cccc(CNC(=O)[C@H]2CCCN2C(=O)[C@H]2CCCN2C(=O)c2ccccc2)c1	none (no result: Rce1 inh)
CCCc1ccc(C(O)c2ncc(-c3ccccc3F)[nH]2)cc1 (configuration not stated)	ADAM17 inh 9.2 (no result: Rce1 inh) | ADAM10 counter inactive | ADAM17 confirm inactive
O=C(c1cccnc1)N1N=C(c2cccs2)CC1c1ccc(F)cc1 (configuration not stated)	none

Bioassay records from PubChem.
